Experimental findings from PubChem BioAssay (EPA / NIEHS) are described below.

Records with an inconclusive call do not appear. The source made the active and inactive calls. The calls were made as follows: active = hit-call score of the fitted dose curve at least 0.9, where 1 is the maximum; inconclusive = response in the unintended direction; inactive = score below 0.9.

Broadly, the AC50 is the concentration giving half of the maximal activity seen.

A short description of test [1]: TOX21_p53_BLA_p3_viability: Viability Assessment in the Tox21 HCT-116 p53 Agonism Beta-lactamase Assay, Phase 3 (AID 2283593). The procedure, abridged:
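Cellular ATP was quantified by CellTiter-Glo luminescence, read after 30 min at room temperature. Beforehand, HCT116 cells (4000/well) received compound 5 h post-seeding, 217-fold diluted from DMSO, then incubated 16 h at 37C.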

Test [2] deals with Cellular tumor antigen p53 (Homo sapiens) (UniProt P04637). The experiment in a line: TOX21_p53_BLA_p3_ratio: Tox21 HCT-116 p53 Agonism Beta-lactamase Assay, Ratio, Phase 3 (AID 2283596). The gist of the method: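 HCT116 p53-bla cells (4000/well) given compound in DMSO (217-fold dilution) after 5 h, incubated 16 h at 37C. CCF4-AM substrate 2 h at room temperature; 460/530 nm emission ratio, gain fitted against DMSO.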
Chain of Cellular tumor antigen p53 (Homo sapiens) (P04637 whole entry, looked up): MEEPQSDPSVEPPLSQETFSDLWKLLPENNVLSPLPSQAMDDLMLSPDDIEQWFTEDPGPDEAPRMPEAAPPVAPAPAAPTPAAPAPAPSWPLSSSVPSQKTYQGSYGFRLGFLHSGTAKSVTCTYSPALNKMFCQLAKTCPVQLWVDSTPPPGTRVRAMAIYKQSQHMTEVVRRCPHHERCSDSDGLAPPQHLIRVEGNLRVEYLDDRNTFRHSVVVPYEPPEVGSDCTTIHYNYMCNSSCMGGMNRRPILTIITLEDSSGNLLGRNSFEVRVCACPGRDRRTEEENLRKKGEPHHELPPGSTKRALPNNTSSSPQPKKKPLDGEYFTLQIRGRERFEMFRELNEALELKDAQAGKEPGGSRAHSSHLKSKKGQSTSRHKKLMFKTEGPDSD

For test [3] the target is unchanged. The experiment in a line: TOX21_p53_BLA_p5_ratio: Tox21 HCT-116 p53 Agonism Beta-lactamase Assay, Ratio, Phase 5 (AID 2283599). The gist of the method: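 Beta-lactamase reporter ratio (blue 460 nm over green 530 nm, 405 nm excitation) after 2 h CCF4-AM loading, in HCT-116 cells exposed 16 h at 37 C to compounds pinned at 217-fold dilution. Increases relative to DMSO baseline scored.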

The target in a further test is PGR (gene 5241) (UniProt P06401). As to the kind of experiment: TOX21_PR_BLA_Followup_Antagonist_ratio: Tox21 HEK293 Progesterone Receptor (PR) Antagonism Beta-lactamase Follow-Up Assay, Ratio (AID 2283934). The gist of the method: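 PR-UAS-bla HEK293T cells, 3,000/well in 2% charcoal-stripped FBS, given compound plus 1nM R5020 agonist for 16 hr at 37C. Beta-lactamase FRET substrate 2 hours, ratio cleaved/uncleaved fluorescence; viability by CellTiter-Glo in same wells.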
Chain of PGR (gene 5241) (P06401 whole entry, looked up): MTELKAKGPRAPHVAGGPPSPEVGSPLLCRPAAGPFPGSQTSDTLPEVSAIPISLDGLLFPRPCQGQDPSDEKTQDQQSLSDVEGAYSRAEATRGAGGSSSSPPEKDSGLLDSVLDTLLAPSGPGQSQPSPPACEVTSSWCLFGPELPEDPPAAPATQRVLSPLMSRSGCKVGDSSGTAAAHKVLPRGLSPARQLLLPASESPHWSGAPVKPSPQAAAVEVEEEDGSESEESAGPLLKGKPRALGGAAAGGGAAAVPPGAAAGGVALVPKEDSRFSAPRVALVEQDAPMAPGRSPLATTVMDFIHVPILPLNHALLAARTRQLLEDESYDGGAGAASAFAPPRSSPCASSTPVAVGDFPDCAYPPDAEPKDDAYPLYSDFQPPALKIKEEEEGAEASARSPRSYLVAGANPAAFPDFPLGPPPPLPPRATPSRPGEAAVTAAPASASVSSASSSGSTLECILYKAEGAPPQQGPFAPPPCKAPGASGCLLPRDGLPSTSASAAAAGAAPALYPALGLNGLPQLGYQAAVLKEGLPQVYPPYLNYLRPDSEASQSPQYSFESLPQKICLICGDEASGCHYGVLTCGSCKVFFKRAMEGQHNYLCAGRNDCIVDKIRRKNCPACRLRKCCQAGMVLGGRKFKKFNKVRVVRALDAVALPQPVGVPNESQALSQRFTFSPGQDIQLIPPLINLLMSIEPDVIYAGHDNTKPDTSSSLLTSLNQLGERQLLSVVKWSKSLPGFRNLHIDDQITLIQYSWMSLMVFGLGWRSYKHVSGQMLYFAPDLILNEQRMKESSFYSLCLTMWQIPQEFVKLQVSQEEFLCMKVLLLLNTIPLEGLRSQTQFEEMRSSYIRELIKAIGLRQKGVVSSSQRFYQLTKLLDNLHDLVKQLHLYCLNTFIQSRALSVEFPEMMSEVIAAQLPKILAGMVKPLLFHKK

Test [4] in a line: TOX21_PR_BLA_Followup_Antagonist_viability: Viability Assessment in the Tox21 HEK293 Progesterone Receptor (PR) Antagonism Beta-lactamase Follow-Up Assay (AID 2283936).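 Also: hits lower the luminescence signal meaning cytotoxicity.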 The gist of the method: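 PR-UAS-bla HEK293T cells (3,000/well, 2% charcoal-stripped FBS) given compound plus R5020 agonist, 16 h at 37C. CellTiter-Glo added after bla read, 30 min at room temperature; luminescence loss indicates cytotoxicity.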

Test [5] in a line: TOX21_PR_LUC_Followup_Antagonist_viability: Viability Assessment in the Tox21 HEK293 Progesterone Receptor (PR) Antagonism Luciferase Follow-Up Assay (AID 2283940). The procedure, abridged:
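HEK293-PR-A-luc cells kept in charcoal-stripped FBS medium were plated 5 h before compound addition, then exposed 16 h at 37C; viability read as cellular ATP by luciferase luminescence, loss of signal indicating cytotoxicity.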

Test [6] can be described thus: TOX21_p53_BLA_p4_viability: Viability Assessment in the Tox21 HCT-116 p53 Agonism Beta-lactamase Assay, Phase 4 (AID 2283597).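 Also: hits lower the luminescence signal meaning cytotoxicity.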 The procedure, abridged:
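Cells plated, 5 h pre-incubation; DMSO compounds pinned (217-fold dilution); 16 h, 37C/5% CO2; CCF4-AM 2 h RT; CellTiter-Glo 30 min RT; luminescence read.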

The target of test [7] is Cellular tumor antigen p53 (Homo sapiens) (UniProt P04637). As to the kind of experiment: TOX21_p53_BLA_p4_ratio: Tox21 HCT-116 p53 Agonism Beta-lactamase Assay, Ratio, Phase 4 (AID 2283601). The procedure, abridged: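 Signal is the blue/green (460nm/530nm) ratio of cleaved versus uncleaved CCF4-AM substrate, read after 2 h substrate loading. Cells were HCT116 carrying the p53-responsive beta-lactamase reporter, dosed 16 h at 37C, 5% CO2; CellTiter-Glo measured in parallel.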

A short description of test [8]: TOX21_p53_BLA_p5_viability: Viability Assessment in the Tox21 HCT-116 p53 Agonism Beta-lactamase Assay, Phase 5 (AID 2283600). The gist of the method: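 4000 cells/well; 5 h pre-incubation; DMSO compounds pin-transferred, 217-fold dilution; 16 h, 37C/5% CO2; CCF4-AM 2 h RT; CellTiter-Glo 30 min RT; luminescence.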
Test [9] in a line: TOX21_PR_LUC_Followup_Agonist_viability: Viability Assessment in the Tox21 HEK293 Progesterone Receptor (PR) Agonism Luciferase Follow-Up Assay (AID 2283941).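 Also: loss of signal means cytotoxicity so actives lower viability.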 The gist of the method: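 HEK293-PR-A-luc cells, kept in 10% charcoal-stripped FBS medium, were treated with compounds for 16 h at 37C. Viability read as cellular ATP by luciferase-coupled luminescence; loss of signal indicates cytotoxicity.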

Test [10] can be described thus: TOX21_TRB_BLA_Antagonist_Followup_viability: Viability Assessment in the Tox21 Thyroid Hormone Receptor beta Antagonism Beta-lactamase (BLA) Follow-Up Assay (AID 2283961). The gist of the method: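 TRβ-bla HEK293T (human TRβ LBD fused to GAL4 DBD), 3,000 cells/well, 2% charcoal-stripped FBS, phenol red-free medium; 18 h compound exposure, 37C; CellTiter-Glo 30 min RT; luminescence, loss-of-signal readout.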

For `CCC1COC(Cn2cncn2)(c2ccc(Cl)cc2Cl)O1` (configuration not stated), the outcome in [1], in [2], in [3], in [4] and in test [5] was inactive. Also, in the test with PGR (gene 5241), the AC50 was 60.3 µM (active).

Turning to `CC1(C)C(/C=C(\Cl)C(F)(F)F)C1C(=O)OC(C#N)c1cccc(Oc2ccccc2)c1` (configuration not stated), the call in test [1], in [2], in [6] and in [7] was inactive.

In the case of `CC(=O)O[C@H]1CC[C@H]2[C@@H]3CCC4=CC(=O)CCC4=C3C=C[C@]12C`, the molecule was classed as inactive in test [1], in test [2], in test [6], in test [3] and in [7].

In the case of `CCCC[N+]1(C)[C@@H]2CC(OC(=O)[C@H](CO)c3ccccc3)C[C@H]1[C@@H]1O[C@@H]12` (some centres not stated), the molecule was classed as inactive in test [1], in [2], in [3], in test [8] and in test [7].

Regarding `CC[N+]1(C)CCCC(OC(=O)C(O)(c2ccccc2)c2ccccc2)C1` (configuration not stated), the call in [1], in test [2], in test [3] and in test [8] was inactive.

As for `CC(N)Cc1ccc(O)cc1` (configuration not stated), the result in test [1], in test [2], in test [3], in test [8] and in test [7] was inactive.

Regarding `NC(=S)C(N)=S`, the molecule was classed as inactive in test [1], in [2], in test [3] and in test [8].

In the case of `CC(Cc1ccc2c(c1)OCO2)NO` (configuration not stated), the result in test [1], in test [3] and in [7] was inactive.

`CC(C)c1c(CN(C)C(C)Cc2ccccc2)n(C)n(-c2ccccc2)c1=O` (configuration not stated): the molecule was called inactive in test [1].

Turning to `C[C@]12CC[C@H]3[C@@H](CCC4=CC(=O)CC[C@@H]43)[C@@H]1CC[C@@H]2OC(=O)CCc1ccccc1`, the outcome (in the test with PGR (gene 5241); in [4]; in test [5]; in test [9]) was inactive.

For the molecule `CCCCCCCCCCn1cc[n+](C)c1`, in [10], the AC50 was 7.88 µM (active).
